From PubChem BioAssay AID1159580 (chemical genetic matrix, 2015)
“And” between values parts separate entries of the source, which are not always exact repeats. Identical values can stand only once. In all, about 5,500 compounds went through this assay and about 2,000 (36%) were called active. Inconclusive results (about 18%) are left out. No stated cut-off is given here; in the data, active means normalized growth mostly below about 0.91 (no sharp cut-off); inconclusive means no clear call, values can overlap the other calls; inactive means mostly above about 0.92. The list shows a part of the results.

Experiment: chemical genetic growth profiling, strain panel (AID 1159580);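 further: tested at 20 µM; growth read once vehicle control cultures reached saturation at 30 °C; 1 = growth at the plate median or of vehicle wells; lower values mean less growth of the strain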
Conditions: S. cerevisiae deletion strains, growth OD

Measured: normalized growth

CCOC(=O)[C@H](CCc1ccccc1)N[C@@H](C)C(=O)N1[C@H](C(=O)O)C[C@@H]2CCC[C@@H]21
inactive: locus YAL013W, strain DEP1, active compounds read low 1.01 | locus YAL021C, strain ccr4, active compounds read low 1.01 | locus YAL026C, strain drs2, active compounds read low 0.985 | locus YAL030W, strain snc1, active compounds read low 0.995 | locus YBL061C, strain skt5, active compounds read low 0.984 | locus YBR009C, strain hhf1, active compounds read low 0.995 | locus YBR021W, strain FUR4, active compounds read low 1 | locus YBR023C, strain chs3, active compounds read low 0.983 | locus YBR171W, strain sec66, active compounds read low 0.971 | locus YBR229C, strain ROT2, active compounds read low 1.01 | locus YBR231C, strain swc5, active compounds read low 0.982 | locus YBR279W, strain paf1, active compounds read low 0.979 | locus YCL011C, strain gbp2, active compounds read low 0.981 | locus YCL016C, strain dcc1, active compounds read low 0.985 | locus YCL029C, strain bik1, active compounds read low 1.01 | locus YCL061C, strain MRC1, active compounds read low 0.982 | locus YCL069W, strain vba3, active compounds read low 0.977 | locus YCR088W, strain abp1, active compounds read low 0.978 | locus YDL005C, strain med2, active compounds read low 0.981 | locus YDL035C, strain GPR1, active compounds read low 1.01 | locus YDL040C, strain nat1, active compounds read low 0.981 | locus YDL074C, strain BRE1, active compounds read low 1.02 | locus YDL101C, strain DUN1, active compounds read low 1.01 | locus YDL134C, strain PPH21, active compounds read low 1.01 | locus YDL185W, strain tfp1, active compounds read low 0.998 | locus YDL192W, strain arf1, active compounds read low 1.02 | locus YDR001C, strain nth1, active compounds read low 0.978 | locus YDR069C, strain doa4, active compounds read low 1.01 | locus YDR101C, strain arx1, active compounds read low 1.01 | locus YDR137W, strain rgp1, active compounds read low 0.946 | locus YDR150W, strain NUM1, active compounds read low 1.01 | locus YDR159W, strain sac3, active compounds read low 0.987 | locus YDR162C, strain NBP2, active compounds read low 1.03 | locus YDR195W, strain ref2 0.97 | locus YDR297W, strain sur2, active compounds read low 0.981 | locus YDR318W, strain mcm21, active compounds read low 1.02 | locus YDR334W, strain swr1, active compounds read low 0.978 | locus YDR335W, strain msn5, active compounds read low 0.985 | locus YDR388W, active compounds read low 1.01 | locus YDR392W, strain spt3, active compounds read low 0.974 | locus YDR502C, strain sam2, active compounds read low 1.01 | locus YEL003W, strain gim4, active compounds read low 0.981 | locus YEL037C, strain rad23, active compounds read low 0.982 | locus YEL061C, strain CIN8 (second series), active compounds read low 0.98 | locus YEL061C, strain CIN8, active compounds read low 1.01 | locus YER015W, strain faa2, active compounds read low 0.989 | locus YER016W, strain bim1, active compounds read low 0.993 | locus YER110C, active compounds read low 1.01 | locus YER111C, strain swi4, active compounds read low 0.976 | locus YER155C, strain BEM2 (second series), active compounds read low 0.972 | locus YER155C, strain BEM2, active compounds read low 1 | locus YER167W, strain BCK2, active compounds read low 1.01 | locus YFR010W, strain ubp6, active compounds read low 0.989 | locus YGL078C, strain dbp3, active compounds read low 1.01 | locus YGL086W, strain mad1, active compounds read low 1.02 | locus YGL167C, strain pmr1, active compounds read low 0.979 | locus YGL173C, strain kem1, active compounds read low 0.969 | locus YGL227W, strain vid30, active compounds read low 0.979 | locus YGL240W, strain doc1, active compounds read low 1 | locus YGL248W, strain PDE1, active compounds read low 1.01 | locus YGL253W, strain hxk2, active compounds read low 0.996 | locus YGR078C, strain PAC10, active compounds read low 1.01 | locus YGR135W, strain pre9, active compounds read low 1.02 | locus YGR229C, strain SMI1, active compounds read low 1.01 | locus YGR252W, strain gcn5, active compounds read low 1.03 | locus YHR013C, strain ard1, active compounds read low 0.956 | locus YHR027C, strain rpn1, active compounds read low 0.979 | locus YHR030C, strain SLT2, active compounds read low 1 and 1.01 | locus YHR079C, strain IRE1 (second series), active compounds read low 1.01 | locus YHR079C, strain IRE1, active compounds read low 1 | locus YHR094C, strain hxt1, active compounds read low 1.02 | locus YHR129C, strain ARP1, active compounds read low 1.01 | locus YHR142W, strain chs7, active compounds read low 0.971 | locus YHR200W, strain rpn10, active compounds read low 1.02 | locus YIL066C, strain RNR3, active compounds read low 1.01 | locus YIL073C, strain SPO22, active compounds read low 1.07 | locus YIL125W, strain kgd1, active compounds read low 1.03 | locus YIR030C, strain dcg1, active compounds read low 1.02 | locus YJL092W, strain hpr5, active compounds read low 0.981 | locus YJL095W, strain BCK1 (second series), active compounds read low 0.985 | locus YJL095W, strain BCK1, active compounds read low 1 and 0.991 | locus YJL115W, strain asf1, active compounds read low 0.986 | locus YJL129C, strain trk1, active compounds read low 0.987 | locus YJL134W, strain LCB3, active compounds read low 1.01 | locus YJL154C, strain vps35, active compounds read low 0.978 | locus YJL164C, strain tpk1, active compounds read low 0.995 | locus YJL166W, strain qcr8, active compounds read low 0.99 | locus YJL168C, strain set2, active compounds read low 1.02 | locus YJL187C, strain SWE1 (second series), active compounds read low 1.01 | locus YJL187C, strain SWE1, active compounds read low 0.985 | locus YJR043C, strain POL32, active compounds read low 1.01 | locus YJR066W, strain TOR1, active compounds read low 0.955
